Where “and” joins values, the source holds several entries; their conditions need not be identical. Equal values may be shown once. Among all 330,000 compounds or so, about 1,900 (0.58%) were called active.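 How the source made its calls: active means inhibition of aptamer binding above 40%, roughly 3 SD of noise, on plates passing a quality check; inactive means the rest.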 For the sample, actives were picked, then their nearest neighbours and some compounds at random. A structure can be active in one record and inactive in another.
biological target: Beta-adrenergic receptor kinase 1 (Homo sapiens) (UniProt P25098); test: compounds blocking aptamer binding on GRK2 – biochemical, human GRK2, bead flow cytometry, HTS, primary screen (AID 488847); settings: FAM-aptamer displacement from GRK2, at 10 µM, stronger effect = higher value;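 further: median bead fluorescence of bound FAM aptamer so fluorescent compounds give negative values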
Sequence (P25098 whole entry, looked up): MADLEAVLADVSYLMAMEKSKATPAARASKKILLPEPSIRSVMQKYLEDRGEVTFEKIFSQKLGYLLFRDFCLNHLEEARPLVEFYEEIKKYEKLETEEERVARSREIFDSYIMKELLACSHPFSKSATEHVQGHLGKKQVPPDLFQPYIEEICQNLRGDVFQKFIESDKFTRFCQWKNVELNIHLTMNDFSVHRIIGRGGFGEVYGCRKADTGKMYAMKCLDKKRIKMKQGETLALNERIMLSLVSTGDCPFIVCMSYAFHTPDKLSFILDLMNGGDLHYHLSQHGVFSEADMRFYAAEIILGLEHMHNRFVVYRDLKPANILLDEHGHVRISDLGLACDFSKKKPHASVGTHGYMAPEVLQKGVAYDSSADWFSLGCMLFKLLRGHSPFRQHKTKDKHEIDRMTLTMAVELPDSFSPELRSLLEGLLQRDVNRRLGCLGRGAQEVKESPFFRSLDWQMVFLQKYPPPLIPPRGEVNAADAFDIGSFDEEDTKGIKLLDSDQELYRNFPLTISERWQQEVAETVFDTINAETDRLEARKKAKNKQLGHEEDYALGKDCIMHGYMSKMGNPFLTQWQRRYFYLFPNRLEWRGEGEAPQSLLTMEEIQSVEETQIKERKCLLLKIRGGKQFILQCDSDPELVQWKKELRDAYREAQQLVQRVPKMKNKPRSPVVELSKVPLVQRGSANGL

| Structure (SMILES) | inhibition of aptamer binding |
| --- | --- |
| O=C1CSC(=O)N1CCOCCN1C(=O)CSC1=O | 3% (inactive) |
| Cc1ccc(S(=O)(=O)N2CCCC(C(=O)N3CCN(C)CC3)C2)cc1 (stereo not given) | 4% (inactive) |
| C1=C(CCNc2ncnc3c2cnn3-c2ccccc2)CCCC1 | 0% (inactive) |
| C=CC[C@@H](CC(=O)N[C@@H](CO)Cc1ccccc1)C(=O)N[C@H](COC(=O)[C@H](CC=C)CC(=O)OC(C)(C)C)Cc1ccccc1 | 3% (inactive) |
| CSc1nnc(SCc2nc3sc(C(=O)O)c(C)c3c(=O)[nH]2)s1 | 13% (inactive) |
| Cc1nn2cc(-c3ccc(Cl)cc3)cnc2c1Br | 4% (inactive) |
| O=C(COc1ccccc1)NCCc1nc2ccccc2[nH]1 | 59% (active) |
| CCCCc1nc2ccccc2c(=O)n1NC(=O)c1c(O)c2cccc3c2n(c1=O)CC3 | 0% (inactive) |
| O=C(CNC(=O)c1ccc(Br)o1)Nc1ccccc1 | 1% (inactive) |
| COC(=O)c1ccc(C)c(NC(=O)C2CC(=O)N(C3CCCC(C)C3C)C2)c1 (stereo not given) | 63% (active) |
| O=C(COC(=O)c1ccc(F)cc1F)Nc1ncccn1 | 60% (active) |
| CCc1nn(CCCN2CCN(c3cccc(Cl)c3)CC2)c(=O)n1CCOc1ccccc1 | 43% (active) and 0% (inactive) |
| COc1ccc(Nc2cc(Sc3ccc(OC)cc3)ncn2)cc1 | 46% (active) |
| CC(Oc1ccc(F)cc1)C(=O)N1CCN(c2ncccn2)CC1 (stereo not given) | 6% (inactive) |
| O=[N+]([O-])c1cc(Cl)cc(/C=N/NC(=S)Nc2cc(S(=O)(=O)N3CCOCC3)ccc2Cl)c1O | 98% (active) |
| CC(C)CN(C(=O)COC(=O)c1ccc(Cl)c(N)c1)c1c(N)n(Cc2ccccc2)c(=O)[nH]c1=O | 1% (inactive) |
| COc1ccc(C2C(C#N)=C(N)Oc3cc(N)ccc32)cc1OC (stereo not given) | 0% (inactive) |
| Cc1ccc(S(=O)(=O)N2CCN(CC(=O)N/N=C/c3cc([N+](=O)[O-])ccc3Cl)CC2)cc1 | 0% (inactive) |
| COc1ccccc1OCCNC(=O)c1cc([N+](=O)[O-])cc([N+](=O)[O-])c1 | 0% (inactive) |
| O=C(COC(=O)CSc1ccccc1)Nc1ccc(F)cc1F | 3% (inactive) |
| CC(C)CNC(=S)NNC(=O)c1ccccc1OC(F)F | 0% (inactive) |
| O=C(CNC(c1ccccc1)c1ccccc1)Nc1ccc(F)cc1 | 1% (inactive) |
| COc1ccc(CN2CCN(Cc3cn(C)nc3-c3ccccc3)CC2CCO)c(C)c1C (stereo not given) | 0% (inactive) |

| Structure (SMILES) | inhibition of aptamer binding |
| --- | --- |
| Cc1ccccc1-n1cc(CNC(=O)CC2C(=O)NCCN2C/C=C/c2ccccc2)cn1 (stereo not given) | 0% (inactive) |
| C=CCSc1nc2c(c(=O)[nH]1)C(C(C)C)C(C#N)=C(N)O2 (stereo not given) | 2% (inactive) |
| COc1ccc(S(=O)(=O)NCC(c2ccc(C)cc2)N2CCN(C)CC2)cc1OC (stereo not given) | 0% (inactive) |
| CC(=O)Oc1ccccc1C(=O)Nc1ncc([N+](=O)[O-])s1 | 5% (inactive) |
| CCn1cnc2scc(-c3ccc(C)c(C)c3)c2c1=O | 0% (inactive) |
| Cc1nnc(NC(=O)CCC(=O)N2CCC(C)CC2)s1 | 2% (inactive) |
| Cc1cc(OCC(=O)N(C)c2c(N)n(Cc3ccccc3)c(=O)[nH]c2=O)c(C(C)C)cc1Cl | 1% (inactive) |
| CCOC(=O)C1CCCN(Cc2nc(N)nc(Nc3ccc(C)cc3)n2)C1 (stereo not given) | 60% (active) |
| CC1CCCCC1NC(=O)c1cc(=O)[nH]c2ccccc12 (stereo not given) | 0% (inactive) |
| O=C(ON=C1CCN(S(=O)(=O)c2ccccc2)CC1)c1ccc(Cl)cc1 | 1% (inactive) |
| O=c1[nH]c(CCl)nc2cc(-c3ccc(Cl)cc3)sc12 | 0% (inactive) |
| Cc1ccc(Sc2cc(C(=O)c3ccccc3C(=O)O)ccc2[N+](=O)[O-])cc1 | 0% (inactive) |
| CN(C)S(=O)(=O)c1cccc(C(=O)OCC(=O)N2CCCC2=O)c1 | 0% (inactive) |
| CC1=CC(C)(C)NC(=S)N1NC(=O)c1ccccc1Cl | 1% (inactive) |
| Cc1ccccc1C(=O)N1CCC(C(=O)Nc2ccc(S(=O)(=O)N(C)C(C)C)cc2)CC1 | 0% (inactive) |
| CCN1C(=O)[C@H]2[C@@H](c3ccc(-c4ccc(OC)cc4)cc3)N[C@@](Cc3ccccc3)(C(=O)OC)[C@H]2C1=O | 43% (active) |
| COc1cc(C(=O)OCC(=O)N(CC(C)C)C2CCS(=O)(=O)C2)ccc1OCC(C)C (stereo not given) | 100% (active) |
| Fc1ccccc1Cc1ccc(Cl)nn1 | 0% (inactive) |
| CC(=O)N1CCC(C(=O)Nc2nc(-c3ccccc3)ns2)CC1 | 0% (inactive) |
| Brc1ccc(-c2nnc(-c3ccccc3)o2)o1 | 5% (inactive) |
| CO/N=C(\C(=O)N[C@@H]1C(=O)N2C(C(=O)O)=C(COC(C)=O)CS[C@H]12)c1csc(N)n1 (stereo in doubt) | 0% (inactive) and 38% (inactive) and 1% (inactive) |
| O=C(CSCc1ccc([N+](=O)[O-])cc1)NCCSCc1ccccc1 | 0% (inactive) |
